Assay results reported in PubChem BioAssay (Tox21).
Inconclusive results are not listed. Calls of active or inactive are those of the source. The call rests on the fitted dose curve; in most records, active means well fitted activation curve with a large enough effect in the repeat runs; inconclusive means weak or mixed curves; inactive means flat fitted curve, though single readings scatter.

target: Nuclear receptor subfamily 1 group I member 2 (Homo sapiens) (UniProt O75469); assay: Human pregnane X receptor (PXR) activation by small molecules, qHTS assay (AID 1346985); settings: DPX-2 HepG2 CYP3A4-luciferase, 24 h; series mostly up to 38.3 µM; further: nearly all actives have a fitted effect of over 40% in size
Description: National Center for Advancing Translational Sciences [NCATS]
NIH Chemical Genomics Center [NCGC]
U.S. Environmental Protection Agency [EPA]
National Institutes of Environmental Health Sciences [NIEHS]
National Toxicology Program [NTP]
The Pregnane X receptor (PXR), a ligand activated nuclear receptor plays a critical role in the regulation of genes involved in drug metabolism and transporters. Activation of PXR may be involved in the unwanted adverse drug-drug interactions. […] Therefore, identification of compounds with the potential for PXR activation can be of importance in improving the efficacy of drugs with less toxicity and avoiding drug-drug interactions.
DPX-2 (Puracyp, Inc.) cell lines, used for screening against human PXR activation has HepG2 cells co-transfected with a PXR response element and a luciferase construct containing CYP3A4 promoter. Increase in luciferase activity can be used to identify the compounds that activate the PXR pathway.
DPX-2 cells were dispensed at 2,000 cells per well in 5uL of assay medium into white, solid-bottom 1536-well plates using a Multidrop Combi dispenser (Thermo Scientific). The assay plates were incubated at 37C for 5hr before transferring 23nL of test compounds dissolved in DMSO and positive control via Pintool station (Wako). The assay plates were incubated at 37C for 24hr. Then 5ul One-Glo assay reagent (Promega) was added to each plate by a Flying Reagent Dispenser (FRD, Aurora Discovery) and following 30 min incubation at room temperature, luciferase activity was quantified on a ViewLux plate reader (Perkin Elmer).

Row | Compound | outcome
1 | O=c1[nH]cnc2c1ncn2[C@H]1CC[C@@H](CO)O1 | inactive
2 | CCN(CC)C(=O)c1cccc(C)c1 | inactive
3 | CN1[C@@H]2CC(OC(=O)[C@H](CO)c3ccccc3)C[C@H]1[C@@H]1O[C@@H]12 (stereo not given in full) | inactive
4 | CN(C)C(=S)SC(=S)N(C)C | inactive
5 | O=C1O[C@H]([C@@H](O)CO)C(O)=C1O | inactive
6 | NC(CO)(CO)CO | inactive
7 | CN(C)C(=O)Nc1ccc(Cl)c(Cl)c1 | inactive
8 | CCCCCCCCCCCCCCCC[N+](C)(C)Cc1ccccc1 | inactive
9 | CCCCCCCC(=O)OCC(COC(=O)CCCCCCC)OC(=O)CCCCCCC | inactive
10 | C=CCc1ccc(O)c(OC)c1 | inactive
11 | NC(=O)c1cccnc1 | inactive
12 | CN1CCc2cccc3c2[C@H]1Cc1ccc(O)c(O)c1-3 | inactive
13 | CS(=O)(=O)OCCCCOS(C)(=O)=O | inactive
14 | O=C1OC2(c3ccccc31)c1cc(Br)c(O)c(Br)c1Oc1c2cc(Br)c(O)c1Br | inactive
15 | CCCCCCc1ccc(O)cc1O | inactive
16 | O=C(O)CC(O)C(=O)O (stereo not given) | inactive
17 | CCCc1cc(=O)[nH]c(=S)[nH]1 | inactive
18 | O=C1c2c(O)cccc2Cc2cccc(O)c21 | inactive
19 | CC(=O)CCC(=O)O | inactive
20 | Nc1c(N=Nc2ccc(-c3ccc(N=Nc4cc(S(=O)(=O)O)c5ccccc5c4N)cc3)cc2)cc(S(=O)(=O)O)c2ccccc12 | inactive
21 | Cc1c(C(=O)O)c(O)cc2c1C(=O)c1c(O)c([C@@H]3O[C@H](CO)[C@@H](O)[C@H](O)[C@H]3O)c(O)c(O)c1C2=O | inactive
22 | CCOC(N)=O | inactive
23 | C[C@](N)(Cc1ccc(O)c(O)c1)C(=O)O | inactive
24 | Cc1cn([C@H]2C=C[C@@H](CO)O2)c(=O)[nH]c1=O | inactive
25 | C1CCC(C(CC2CCCCN2)C2CCCCC2)CC1 (stereo not given) | inactive
26 | CN(N=O)C(=O)N[C@@H]1[C@@H](O)[C@H](O)[C@@H](CO)O[C@@H]1O | inactive
27 | CC(O)(P(=O)(O)O)P(=O)(O)O | inactive
28 | O=S1(=O)OC(c2ccc(O)cc2)(c2ccc(O)cc2)c2ccccc21 | inactive
29 | CC12CCC(CC1)C(C)(C)O2 | inactive
30 | Cc1cc(=O)oc2cc(O)ccc12 | inactive
